# FLuc modulator – qHTS profiling assay for firefly luciferase inhibitor/activator using purifed enzyme and Km concentrations of substrates (counterscreen for miR-21 project); Luciferin 4-monooxygenase (Photinus pyralis), P08659; purified FLuc, Km substrates, luminescence inhibition; Potency, µM (series often up to 57.5 µM), inactives show at the highest dose activity change, negative = inhibition, usual class: inhibitors; 6.9% of 360,000 active;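 note: plate controls were vehicle for no effect and reference inhibitor for full effect; nearly all actives have a fitted effect of over 55% in size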
# Target sequence (P08659 whole entry, looked up): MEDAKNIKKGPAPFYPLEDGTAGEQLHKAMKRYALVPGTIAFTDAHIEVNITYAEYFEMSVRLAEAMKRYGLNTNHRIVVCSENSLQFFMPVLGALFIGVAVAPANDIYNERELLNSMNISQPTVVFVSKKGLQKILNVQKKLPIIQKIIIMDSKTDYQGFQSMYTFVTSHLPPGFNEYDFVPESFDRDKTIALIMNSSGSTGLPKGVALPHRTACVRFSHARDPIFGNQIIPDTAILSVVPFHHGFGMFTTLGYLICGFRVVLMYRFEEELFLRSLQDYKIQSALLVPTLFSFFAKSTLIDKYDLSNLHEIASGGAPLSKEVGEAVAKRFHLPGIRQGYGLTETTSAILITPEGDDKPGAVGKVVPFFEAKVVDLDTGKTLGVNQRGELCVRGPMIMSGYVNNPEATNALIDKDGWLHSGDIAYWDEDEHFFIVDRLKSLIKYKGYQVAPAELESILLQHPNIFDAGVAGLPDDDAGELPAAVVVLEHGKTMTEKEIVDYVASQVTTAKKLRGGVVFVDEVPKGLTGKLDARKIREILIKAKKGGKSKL
#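 Biochemical qHTS of compounds, final roughly 60 µM downward over six points, against 10 nM purified firefly luciferase using Km concentrations of substrates (10 uM D-luciferin, 10 uM ATP) in Tris acetate pH 7.5 buffer; luminescence output.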
# Rab9 prom act – qHTS Assay for Rab9 Promoter Activators; 2.8% of 320,000 active; Huh7 Rab9 promoter-luciferase reporter, luminescence, 24 h; Potency, µM (series often up to 9.22 µM), inactives show top-dose activation, negative = inhibition, most hits filed as activators; note: % of control where 0% means no effect; nearly all actives have a fitted effect of over 60% in size
#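 Luminescence from Amplite-detected luciferase (10 minutes, ambient) reports Rab9 promoter activation. Before that, stable Rab9-luciferase Huh7 cells (1500/well, reduced-serum OP-MEM I plus 10% FBS) were exposed to compound for 24 hours at 37C.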
# Luc counter – Counterscreen for Luciferase (Kinase-Glo TM) Inhibition | Kinase-Glo luciferase, ATP luminescence, 8 min | Luciferin 4-monooxygenase (Photuris pensylvanica), Q27757 | Potency, µM (titrated, usually from 38.3 µM), for inactives: at the top dose activity change, negative = inhibition, usual class: inhibitors | 0.28% of 200,000 active | AID 1379, 2008; note: % is set by controls: 0 for no effect and ±100 for the full control effect; nearly all actives have a fitted effect of over 60% in size
#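 Kinase-Glo luciferase light output from ATP and luciferin was measured with 10 uM ATP, within the enzyme's linear range. Buffer: 50 mM imidazole pH 7.2, 50 mM KCl, 7 mM MgCl2, 0.01% Tween 20, 0.05% BSA; luminescence read after 8 min at ambient temperature.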
# NPC1 promoter act – qHTS Assay for NPC1 Promoter Activators; 2.4% of 320,000 active; Potency, µM (top dose mostly 9.22 µM), for inactives: top-dose activation, most hits filed as activators; Huh7 NPC1 promoter luciferase reporter, 24 h; note: % of control where 0% means no effect; nearly all actives have a fitted effect of over 60% in size
#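 Huh7 reporter cells (NPC1 promoter driving luciferase) are dosed with compound for 24 h at 37 °C, 5% CO2; luciferase detection reagent is then added and luminescence measured after 10 min at ambient temperature.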
# ELG1 genotox – qHTS screen for small molecules that induce genotoxicity in human embryonic kidney (HEK293T) cells expressing luciferase-tagged ELG1; Potency, µM (top dose mostly 46 µM), inactives show at the highest dose activity change, positive = activation, actives largely listed as activators; AID 504466, 2011; 1.3% of 330,000 active; HEK293T ELG1-luciferase reporter, luminescence, 16 h; note: % of control where 0% means no effect; nearly all actives have a fitted effect of over 60% in size
#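 Genotoxicity was scored as increased ELG1-luciferase reporter signal, measured by ONE-Glo luminescence (30 min, room temperature). Compound or vehicle exposure of the HEK293T reporter cells lasted 16 hr at 37°C.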
# SMN2 splice up – qHTS Assay for Enhancers of SMN2 Splice Variant Expression; Potency, µM (series often up to 46.1 µM), without a hit: top-dose activity change, positive = activation, most hits filed as activators; 2.8% of 210,000 active; HEK293 SMN2-luciferase splicing reporter, luminescence, 30-36 h; note: % of control where 0% means no effect; nearly all actives have a fitted effect of over 55% in size
#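 HEK293 cells carry an SMN2 […]–luciferase reporter in which exon 7 inclusion puts luciferase in frame. Cells were plated 10-12 h before compound addition, then incubated 30-36 h at 37C. ONE-Glo luminescence was read; sodium butyrate at 4.5 mM final served as control.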
# * hit, by the source's call; u = inconclusive; x = not tested or not shown; [ ] = another dose, or the depositor's remark. An excerpt weighted towards active compounds, which were near 7.5% of everything screened. Calls come from the whole dose curve; as a rule, active = well fitted curve in the direction sought with a large enough effect; inconclusive = small, poorly fitted or top-dose-only effect, or another doubt; inactive = no such curve, though single readings can be large; an effect the other way counts as inactive or inconclusive. Potency is the fitted concentration of half-maximal effect.
SMILES,FLuc modulator,Rab9 prom act,Luc counter,NPC1 promoter act,ELG1 genotox,SMN2 splice up
O=C(NCCOCCn1c(=O)oc2ccccc21)Nc1cccc(Cl)c1,-0.5%,x,x,x,x,-12.4%
O=C(Nc1ccn(Cc2ccc(Cl)cc2)n1)c1ccccc1,10.7µM*,3.55µM*,2.4%,u,u,12.6µM*
CCOc1ncccc1C(=O)OCC(=O)c1cc(OC)ccc1OC,-7.4%,1.2%,-0.8%,-0.5%,-0.4%,-0.2%
O=C1Nc2cc3c(cc2C1=O)sc1ccccc13,-1.5%,-1.3%,x,-5.5%,1.0%,x
COc1ncnc2sc(-c3ccccc3)cc12,12µM*,3.16µM*,10µM*,u,u,u
COC(=O)CSc1ccc(-c2nc3ccc(C)cc3[nH]2)cn1,2.69µM*,-1.5%,15.6%,-0.3%,u,2.0%
O=C(N=Nc1c(O)[nH]c2ccccc12)c1ccco1,5.36µM*,2µM*,10µM*,3.55µM*,u,x
CCOc1ccc2nc(/N=C/c3c(C)[nH]n(-c4ccc(C)cc4)c3=O)sc2c1,4.78µM*,u,7.94µM*,u,16.5%,14.1µM*
C[C@H](O)c1[nH]c2cc(F)ccc2c1[C@H](C)O,4.3%,3.1%,x,-3.3%,-1.6%,x
Cc1ccc(CSc2cc(C)[nH]c(=O)n2)cc1,-6.7%,10.2%,x,13.9%,17.6%,x
CC(=O)N/N=C\c1ccccc1OC/C=C/c1ccccc1,-17.2%,26.7%,x,u,16.4µM*,x
COc1cc(C(=O)Nc2ccc3c(c2)nc(C)n3C)cc(OC)c1OC,21.3µM*,-17.5%,x,-27.5%,u,x
CCOc1ccc2nc(NC(=O)c3ccccn3)sc2c1,0.379µM*,u,x,0.1µM*,u,x
CSc1ccccc1C(=O)NCCSc1ccccc1,-18.2%,11.8%,-3.7%,10.9%,u,26.6%
COC(=O)c1ccc(CN2CCCC(C(=O)c3ccccc3OC)C2)cc1 (stereo not given),-6.8%,-2.2%,x,1.4%,-4.4%,x
c1ccc(-c2cn3c(n2)CCC3)cc1,-5.4%,0.3%,-5.0%,0.2%,15.6%,0.7%
COc1ccc(OC)c(NC(=O)Nc2nnc(N3CCC(C)CC3)s2)c1,23.9µM*,-2.9%,2.4%,-0.2%,3.2%,-9.7%
CCCOC(=O)c1cc(-c2ccc(C=O)o2)ccc1Cl,u,28.4%,-1.0%,21.9%,10.9%,u
COc1ccc2sc3ccccc3c(=O)c2c1OC,15.1µM*,u,-7.2%,u,u,18.9%
CCC(=O)Nc1ccc2nc(C3CC3)n(Cc3ccc(C(C)(C)C)cc3)c(=O)c2c1,1.51µM*,u,x,0.316µM*,1.64µM*,x
COc1cccc2sc3ccc(NCc4ccc5c(c4)OCO5)cc3c(=O)c12,u,3.1%,x,1.9%,4.4%,x
Cc1cc(NC(=O)CSc2ccc(-c3nc4cc(C)c(C)cc4[nH]3)cn2)no1,0.19µM*,0.447µM*,u,2µM*,u,-25.7%
COC(=O)c1c(NC(=O)Cc2ccc(OC)c(S(=O)(=O)N3CCOCC3)c2)sc(C)c1C,2.5%,-3.6%,x,-3.0%,-8.3%,x
Cc1nc2cc(-c3ccc(Cl)cc3)nn2c(C)c1CCC(=O)N1CCN(c2ccccc2)CC1,-12.8%,x,x,x,x,2.5%
Clc1ccc(N=C2SCC3CCCCN23)cc1 (stereo not given),9.53µM*,2.51µM*,x,3.98µM*,26.2%,x
SMILES,FLuc modulator,Rab9 prom act,Luc counter,NPC1 promoter act,ELG1 genotox,SMN2 splice up
CCOC(=O)c1sc(SCC(=O)Nc2ccc(N(C)C)cc2)nc1N,6.01µM*,-11.0%,1.1%,-1.1%,13.0%,-6.8%
Cn1c(=O)c(=O)n(C)c2cc(S(=O)(=O)CCC(=O)Nc3c(F)c(F)c(F)c(F)c3F)ccc21,2.9%,0.6%,x,-4.7%,5.3%,x
CN(C)c1ccc(/C=C/c2nc3ccccc3c(=O)n2CCO)cc1,-15.3%,9.3%,x,15.4%,-2.2%,x
CCOC(=O)c1cc(=O)n2nc(-c3ccc(C)cc3)nc2s1,3.01µM*,2.0%,-13.0%,0.3%,0.1%,1.3%
O=C(NC1CCCC1)c1ccc2c(c1)N(Cc1ccccc1F)C(=O)c1ccccc1S2,5.8%,x,x,x,x,x
CN(C)c1nc(N)c([N+](=O)[O-])c(NCCO)n1,0.1%,1.7%,0.1%,-0.3%,5.4%,u
O=C(CCC(=O)c1cccs1)OCC(=O)c1ccccc1,x,x,x,x,-1.5%,x
CCOC(=O)c1sc(Nc2ccc(Br)cc2)nc1C,19µM*,16.6%,x,15.5%,7.8%,x
CN(C)c1ccc(/C=C/C(=O)c2cccnc2)cc1,3.01µM*,-1.1%,x,-2.8%,-0.1%,x
Cc1cccc(Nc2nc(-c3ccc(F)c(C)c3)cs2)n1,6.01µM*,3.98µM*,x,3.16µM*,11.2%,x
CN(C(=O)c1cc(S(=O)(=O)N2CCOCC2)cs1)c1ccccc1,-1.6%,0.8%,x,-4.2%,1.9%,x
O=c1cnn([C@@H]2O[C@H](CO)[C@@H](O)[C@H]2O)c(=O)[nH]1,2.6%,0.9%,-3.4%,-6.1%,-12.3%,2µM*
CCOc1ccc2nc(NC(=O)CSc3nnc(-c4ccncc4)n3CC3CCCO3)sc2c1 (stereo not given),2.39µM*,u,1.0%,u,u,12.7%
COc1ccc2c(c1)O[C@H](c1ccc3c(c1)OCO3)[C@@H](OC(=O)Nc1ccc(OC(F)F)cc1)C2=O,x,x,0.4%,x,x,8.2%
Cc1nc2sc(C(=O)OC(C)C)c(N)c2c(C)c1C,-18.2%,4.47µM*,-0.2%,-20.4%,14.2%,27.7%
COc1ccc(/C=C2\SC(=S)N(C(C(=O)O)c3ccccc3)C2=O)c(OC)c1 (stereo not given),23.9µM*,-13.5%,x,-3.7%,1.2%,x
Clc1ccc(-n2ncc3c(NCc4ccco4)ncnc32)cc1,6.01µM*,2.51µM*,-1.4%,u,-7.3%,-18.8%
Cc1nc2sc(C(=O)c3ccccc3)c(N)c2c(C)c1C,u,29.3%,0.1%,9.1%,11.3%,0.8%
Nc1c(-c2cccc(Cl)c2)cnc2c(-c3ccccc3)cnn12,4.26µM*,u,x,1.26µM*,u,x
Cc1ccc(-c2nc(-c3ccccn3)no2)cc1Cl,0.135µM*,0.316µM*,11.2µM*,0.355µM*,u,x
Cc1nc(-c2ccccc2)sc1C(N)=O,-14.8%,9.4%,-0.1%,11.8%,18.4%,21.9%
O=C(c1ccc2ccccc2c1)C1CCCN(C(=O)c2noc3c2CCCC3)C1 (stereo not given),u,-2.2%,-1.0%,1.9%,-1.6%,-12.6%
COc1cccc(C(=O)Nc2cccc(C(C)=O)c2)c1,21.3µM*,u,u,u,u,x
COc1cccc(C(=O)Nc2ccc(NC(=O)C3CC3)cn2)c1,7.57µM*,3.16µM*,u,2µM*,u,42.7%
